High-throughput results from PubChem BioAssay.
This excerpt belongs to a sample that is enriched for hits.
PGK inhibitor: qHTS Assay to Find Inhibitors of Phosphoglycerate Kinase. Potency, µM (top dose mostly 57.5 µM), inactives show at the top dose activity change, negative = inhibition, actives largely listed as inhibitors. Phosphoglycerate kinase, glycosomal (Trypanosoma brucei brucei), P07378. actives 0.043% (n = 380,000). PGK/GAPDH coupled, Kinase-Glo luminescence, 60 min; also: potency is read from the fitted curve at half-maximal effect; nearly all actives have a fitted effect of over 60% in size
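Luminescent ATP detection (Kinase-Glo Plus) follows a 60-minute room-temperature incubation, with wells lacking PGK as controls. Buffer: 100 mM TEA (pH 7.6), 5 mM MgCl2, 0.01% Tween-20. Coupling enzyme GAPDH (100 nM final) supplies unstable 1,3-BPG in-well.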
PI5P4K alpha inh: qHTS for Inhibitors of phosphatidylinositol 5-phosphate 4-kinase (PI5P4K). actives 1.2% (n = 330,000). Phosphatidylinositol 5-phosphate 4-kinase type-2 alpha (Homo sapiens), P48426. max response, %. AID 652105, 2013. PI5P4Kalpha enzyme, ADP-Glo luminescence, 60 min; active compounds read low; active = max response of -50% or lower; inconclusive = between -30% and -50%; inactive = -30% or higher; also: value at the top dose of about 77 µM
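Controls without substrate or without enzyme flank wells where PI5P4Kalpha converts substrate using 5 microM ATP (final). Incubation lasts 60 minutes at room temperature; ADP formed is read by ADP-Glo luminescence.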
Pin1 inhibitor: qHTS Assay to Find Inhibitors of Pin1 | AID 504891, 2011 | Peptidyl-prolyl cis-trans isomerase NIMA-interacting 1 (Homo sapiens), Q13526 | Pin1 FP peptide displacement, HiFluor488, 10 min | actives 0.009% (n = 390,000) | Potency, µM (doses to about 115 µM), inactives show at the top dose activity, negative = inhibition, actives largely listed as inhibitors; active = well fitted inhibition curve with a large enough effect in the polarisation, with a control signal flat, not every such curve was filed as active; inconclusive = small, poorly fitted or top-dose-only effect, or effect the other way, or a change in a side signal; inactive = no such curve, though single readings can be large or run the other way; the % refers to the polarisation; also: potency is read from the fitted curve at half-maximal effect
Tb PFK inh: qHTS Assay to Find Inhibitors of T. brucei phosphofructokinase; ATP-dependent 6-phosphofructokinase (Trypanosoma brucei brucei), O15648; T. brucei PFK, ADP-Glo luminescence; Potency, µM (doses to about 57.5 µM), inactives show top-dose activity, negative = inhibition, actives largely listed as inhibitors; actives 0.17% (n = 330,000);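 also: potency is read from the fitted curve at half-maximal effect; 0% = uninhibited 1x PFK enzyme wells and -100% = no-enzyme wells; nearly all actives have a fitted effect of over 60% in size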
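Activity is normalized to no-enzyme wells (full inhibition) and 1.25 nM enzyme wells (no inhibition). Reaction: 0.5 mM F6P, 0.1 mM ATP, 45 min RT, ADP-Glo luminescence; concentration-response curves fitted and classed by quality.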
PI4K2A block: qHTS for small molecular inhibitors of PI4K2A. activity change, negative = inhibition, % at 76.9 µM. AID 1346378, 2018. actives 0.13% (n = 420,000). purified PI4K2A, ADP-Glo luminescence, 1 h; active compounds read low; in the data active = activity change below about -50%; inconclusive = mostly about -30% to -49%;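 also: -100% = wells without enzyme as full effect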
Target sequence (Q9BTU6 whole entry, looked up): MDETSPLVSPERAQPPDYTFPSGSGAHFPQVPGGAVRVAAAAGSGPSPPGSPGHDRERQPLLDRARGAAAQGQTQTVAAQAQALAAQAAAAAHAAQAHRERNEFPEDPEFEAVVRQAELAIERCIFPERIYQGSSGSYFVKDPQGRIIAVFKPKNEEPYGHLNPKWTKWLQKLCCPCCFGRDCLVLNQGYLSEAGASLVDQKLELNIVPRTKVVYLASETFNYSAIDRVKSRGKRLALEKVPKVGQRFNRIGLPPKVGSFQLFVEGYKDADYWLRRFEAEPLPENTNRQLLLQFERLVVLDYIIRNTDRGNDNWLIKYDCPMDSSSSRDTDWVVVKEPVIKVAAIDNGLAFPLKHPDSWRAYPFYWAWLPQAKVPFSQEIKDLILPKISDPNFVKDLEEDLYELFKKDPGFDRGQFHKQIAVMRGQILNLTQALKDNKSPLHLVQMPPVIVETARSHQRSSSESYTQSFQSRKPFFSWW
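Compounds are screened against recombinant PI4K2A using PI as substrate and ATP, the latter dispensed at 300 microM. Reactions run one hour at ambient temperature before ADP-Glo detection; full inhibition defined by wells lacking enzyme.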
Starred values were filed as active, the others as inactive; i = inactive; ? = inconclusive; . = no result given. Unless noted, calls follow the shape of the dose curve; as a rule, active = well fitted curve in the direction sought with a large enough effect; inconclusive = small, poorly fitted or top-dose-only effect, or another doubt; inactive = no such curve, though single readings can be large; an effect the other way counts as inactive or inconclusive. Unless noted, % is scaled to controls: 0 for no effect and ±100 for the full control effect.

SMILES	PGK inhibitor	PI5P4K alpha inh	Pin1 inhibitor	Tb PFK inh	PI4K2A block
CC1=Nc2ccccc2/C1=C/c1c(N)n2c(S(=O)(=O)C(C)C)nsc2nc1=O	-2%	-76*	0%	11%	0
O=[N+]([O-])c1ccc2c(c1)N([O-])C1(CCCCC1)[N+]2=O	-12%	-51*	.	-10%	-14
COC(=O)C1CN(Cc2ccc(F)cc2)CCS(=O)(=O)N1Cc1cn(Cc2ccc(Cl)cc2)nn1 (stereo not drawn)	.	.	.	.	-1
O=C1CCCC2=C1C1(CCCC1)N=C(Nc1nc3cc4ccccc4cc3o1)N2	.	.	10%	.	.
O=C(Nc1nc(Nc2cc(F)cc(F)c2)nc(NC2CCCC2)n1)OCc1ccccc1	.	.	1%	.	.
CCN=c1scc(C)n1/N=C/c1ccc(O)c(O)c1O	-10%	-51*	?	-27%	-12
Cn1c(SCC(=O)NC2CC2)nnc1-c1ccco1	0%	-1	-8%	1%	-2
COc1ccc(OCC(=O)N/N=C2\CCCCc3ccccc32)cc1	-1%	-63*	4%	-3%	-4
CCOC(=O)c1c(NC(=O)COc2ncnc3ccccc23)sc(C)c1C	-9%	5	0%	-6%	3
O=C(Cn1c(=O)oc2ccccc21)Nc1n[nH]c(=S)s1	i	-79*	-3%	-8%	3
O=S1(=O)CC(O)C(O)CS1 (stereo not drawn)	.	-69*	.	.	1
COc1ccc(/C=C/S(=O)(=O)NCc2ccc(F)cc2)c(CNC(=O)OC(C)(C)C)c1	.	.	.	.	-3
N#C/C(=C\c1ccc(O)c(O)c1)C(=O)Nc1cccc2ncccc12	?	-72*	36%	17%	?
COc1ccccc1/C=C/C=c1\sc2nc(=O)c(Cc3ccccc3)nn2c1=O	-15%	-76*	?	-4%	-13
CCCOc1ccc(Cc2nn3c(=O)/c(=C/c4ccco4)sc3nc2=O)cc1	-27%	?	.	7%	?
O=C(CSc1nc2ccccc2nc1N1CCCCC1)N1CCN(S(=O)(=O)c2cc(Cl)ccc2Cl)CC1	.	.	.	.	19
CN(C)S(=O)(=O)c1cccc(NC(=S)NNC(=O)c2cc3ccccc3cc2O)c1	-2%	-60*	-8%	-10%	2
CC(=O)Oc1ccc(C2(c3ccc(OC(C)=O)cc3)Oc3ccccc3NC2=O)cc1	.	.	.	.	-4
CCOc1cc(CNc2ccc(O)cc2)ccc1OCc1ccc(Cl)cc1	-6%	.	?	.	-55*
O=C(O)c1cc(NC(=O)c2ccc([N+](=O)[O-])cc2)cc(NC(=O)c2ccc([N+](=O)[O-])cc2)c1	-7%	-4	-12%	-2%	3
COc1ccc(C2COc3cc(O)ccc3C2)c(OC)c1O (stereo not drawn)	-4%	-6	-1%	.	-2
O=C(CSc1nnc(SCC(=O)c2ccco2)s1)c1ccco1	-16%	-62*	0%	-9%	-13
Nc1nc(O)c(N=Nc2ccc(S(N)(=O)=O)cc2)c(=O)[nH]1	-8%	0	1%	1%	4
COc1ccc(NC(=S)N(CCCN2CCOCC2)C(C)c2cc3cccc(OC)c3o2)cc1 (stereo not drawn)	-11%	3	2%	8%	1
Cc1cc(=O)oc2cc(NC(=S)NNC(=O)c3c(Cl)cnn3C)ccc12	i	-53*	3%	1%	-1
COc1ccc(/C=C2/C(=O)N(Cc3ccccc3)N=C2C)cc1	i	10	4%	?	-10
Cc1ccc(-n2sc3cc(F)ccc3c2=O)c(C)c1	1%	-87*	.	.	1
C=C1c2cccc(O)c2C(=O)C2C(=O)[C@]3(O)C(=O)C(C(N)=O)C(=O)[C@@H](N(C)C)[C@@H]3[C@@H](O)[C@H]12 (stereo partly drawn)	-28%	-71*	.	?	?
CCOC(=O)CC[C@@H]1CC[C@]2(CCCN(C(=O)C3CCCC3)C2)O1	.	.	.	.	-2
Cc1cc(C)c(Nc2cc(S(=O)(=O)O)c(N)c3c2C(=O)c2ccccc2C3=O)c(C)c1	?	-61*	.	-19%	?
